Assay results from PubChem BioAssay AID651710 (Broad Institute, 2012).
Values joined by “and” are separate entries in the source; they are usually repeats but may differ in a detail not shown here. Identical values can stand only once. Hit rate of the full screen: of about 360,000 compounds, about 1,600 (0.44%) were called active.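 Rule for the calls: active = every replicate showing at least 50% inhibition; inconclusive = mean inhibition at least 50% but not in every replicate; inactive = the rest.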 Many of the other results were omitted from the sample, so actives are more common in it than they were. Some structures have more than one record in an assay (separate samples or runs), and their calls can disagree.

biological target: DNA repair protein RAD52 homolog (Homo sapiens) (UniProt P43351); experiment: RAD52 DNA annealing inhibitors, primary screen, biochemical, FRET, single point, set 2 (AID 651710); conditions: recombinant RAD52 DNA annealing, FRET fluorescence; at 18.7 µM; stronger effect = higher value
Sequence (P43351 whole entry, looked up): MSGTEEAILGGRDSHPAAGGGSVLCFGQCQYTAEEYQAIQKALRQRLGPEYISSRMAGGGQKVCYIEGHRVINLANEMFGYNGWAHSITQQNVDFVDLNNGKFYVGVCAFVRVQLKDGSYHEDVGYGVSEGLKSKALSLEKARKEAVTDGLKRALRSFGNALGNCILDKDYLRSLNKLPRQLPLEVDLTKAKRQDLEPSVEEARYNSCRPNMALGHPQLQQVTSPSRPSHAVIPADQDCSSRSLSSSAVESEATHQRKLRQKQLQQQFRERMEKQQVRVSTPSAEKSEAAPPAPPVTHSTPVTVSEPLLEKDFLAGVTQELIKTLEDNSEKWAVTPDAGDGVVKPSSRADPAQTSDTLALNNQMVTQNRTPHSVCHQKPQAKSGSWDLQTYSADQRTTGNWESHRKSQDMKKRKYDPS

inhibition, inactive:
C[C@@H]1CN([C@@H](C)CO)C(=O)c2cc(NC(=O)Nc3ccccc3)ccc2O[C@@H]1CN(C)Cc1ccccc1 8.18%
C[C@@H](NC(=O)C[C@H]1C[C@@H]2c3cc(NC(=O)c4ccc5c(c4)OCO5)ccc3O[C@@H]2[C@@H](CO)O1)c1ccccc1 8.57%
C[C@H](CO)N1C[C@H](C)[C@H](CN(C)C(=O)Nc2ccc3c(c2)OCO3)Oc2ccc(NC(=O)Nc3ccccc3)cc2CC1=O -4.77%
O=C(NCCN1CCOCC1)c1ccc2c(c1)N(Cc1cccc(Cl)c1)C(=O)c1ccccc1S2(=O)=O -15.4%
CC=Cc1ccc2n(c1=O)C[C@@H]1[C@@H](CO)[C@H](C(=O)NCCC)[C@H]2N1C(=O)C1CC1 (mixture of isomers) 6.42%
COc1ccc2c3c(n(C)c2c1)[C@@H](CO)NCC31CCN(CC2CCCC2)CC1 37.5%
C[C@@H]1CCCCO[C@@H](CN(C)S(=O)(=O)c2ccc(F)cc2)[C@@H](C)CN([C@@H](C)CO)C(=O)c2cc(NS(=O)(=O)c3cccs3)ccc2O1 -29.4%
C[C@@H]1CN([C@@H](C)CO)C(=O)c2cc(NC(=O)Nc3ccc4c(c3)OCO4)ccc2O[C@@H](C)CCCCO[C@@H]1CN(C)Cc1ccccc1 -6.98%
C[C@@H]1CCCCO[C@H](CN(C)Cc2ccc(C(F)(F)F)cc2)[C@H](C)CN([C@H](C)CO)C(=O)c2cc(NC(=O)Nc3ccc(F)cc3)ccc2O1 -10%
C[C@@H]1CN([C@@H](C)CO)C(=O)c2cc(-c3cccnc3)cnc2O[C@H]1CN(C)Cc1ccc(-c2ccccc2)cc1 20.1%
COc1cccc(C(=O)Nc2ccc3c(c2)C(=O)N(C)C[C@@H](OC)[C@H](C)CN(C(=O)C2CCOCC2)[C@H](C)CO3)c1 -0.027%
CCCC#Cc1cnc2c(c1)C(=O)N([C@H](C)CO)C[C@H](C)[C@@H](CN(C)Cc1ccccc1)O2 -1.46%
COc1ccc(NC(=O)N(C)C[C@@H]2Oc3c(NS(=O)(=O)c4ccc(OC)cc4)cccc3C(=O)N([C@H](C)CO)C[C@@H]2C)cc1 -3.75%
COc1ccc(S(=O)(=O)N2CC[C@@H]3[C@@H](CO)Nc4ccc(C#Cc5cccnc5)cc4[C@@H]32)cc1 0.847%
COc1ccccc1C(=O)N1O[C@]23C=C[C@]14C[C@@H](O)CC[C@]4(C)C2CC[C@]1(C)[C@@H]([C@H](C)/C=C/[C@H](C)C(C)C)CC[C@H]13 (some centres not stated) -15.6%
CC(C)NC(=O)N(C)C[C@H]1OCCCC[C@H](C)Oc2ccc(NS(=O)(=O)c3ccc(Cl)cc3)cc2C(=O)N([C@@H](C)CO)C[C@H]1C 15.1%
Clc1ccc2nc(-c3ccccc3)nc(C(Cl)Cl)c2c1 -10.7%
Cc1c(CCOC(=O)c2cc([N+](=O)[O-])ccc2Cl)sc[n+]1CCCCS(=O)(=O)[O-] -6.18%
CO[C@@H]1CN(C)C(=O)c2ccc(NC(C)=O)cc2OC[C@@H](C)N(Cc2ccc(-c3ccccn3)cc2)C[C@H]1C 20.8%
COCC#Cc1ccc2c(c1)O[C@@H](CN(C)C(=O)Nc1ccccc1F)[C@H](C)CN([C@H](C)CO)S2(=O)=O 11.1%
CCN(C[C@@H]1[C@H](c2ccccc2)[C@@H](CO)N1CC1CC1)C(=O)c1ccccn1 -2.51%
CO[C@H]1CN(C)C(=O)c2cc(NC(=O)NC(C)C)ccc2OC[C@H](C)N(C(=O)CN(C)C)C[C@H]1C -12.8%
O=C1Nc2cc(C(=O)N3CCC(N4CCCCC4)CC3)ccc2S/C1=C\c1ccccc1 39.6%
COCCNc1nc(Nc2ccccc2Cl)c2sc(-c3ccccc3)cc2n1 -21.9%
C[C@H](CO)N1C[C@H](C)[C@@H](CN(C)S(C)(=O)=O)OCCCC[C@H](C)Oc2ccc(NC(=O)Nc3ccc(C(F)(F)F)cc3)cc2C1=O 9.95%
CCc1c(C)nc2c(-c3ccccc3)c(C)nn2c1Nc1ccc(NC(C)=O)cc1 -12.3%
CO[C@H]1CN(C)C(=O)c2ccc(NC(=O)Nc3ccc(F)cc3)cc2OC[C@@H](C)NC[C@H]1C -5.12%
CCCn1c2ccccc2c2cnn(CC(=O)NCCCN3CCCCC3CC)c(=O)c21 (configuration not stated) 6.95%
Cc1nc2ccccc2c2oc(C(=O)NCCCN3CCC(C)CC3)cc12 24.5%
C[C@@H]1CN([C@@H](C)CO)S(=O)(=O)c2ccc(/C=C/c3ccccc3)cc2O[C@H]1CN(C)C(=O)C1CC1 14.6%
O=C(Nc1ccc(S(=O)(=O)Nc2nccs2)cc1)c1cc(-c2ccncc2)nc2ccccc12 -42.2%
COc1ccc2c3c([nH]c2c1)[C@H](CO)N(C(=O)c1ccncc1)CC31CCN(C(=O)c2ccncc2)CC1 2.16%
COCCOC(=O)N1C(=O)[C@@]2(c3cc(C#CCNC(N)=O)ccc31)[C@H](C(=O)N1CCN(c3ncccn3)CC1)[C@H]1C(=O)O[C@H](c3ccccc3)[C@H](c3ccccc3)N1[C@@H]2c1ccccc1OCCO 31.5%
O=C(C[C@@H]1CC[C@@H]2[C@H](COC[C@H](O)CN2S(=O)(=O)c2ccc(Cl)cc2)O1)N[C@@H]1CCN(Cc2ccccc2)C1 17.8%
CO[C@@H]1CN(C)C(=O)c2cc(NC(=O)Nc3cc(F)ccc3F)ccc2OC[C@H](C)N(C)C[C@@H]1C 22.6%
COc1cccc(-c2ccc([C@@H]3[C@@H](CO)N4C(=O)CN(C(=O)C5CCCCC5)C[C@H]34)cc2)c1 -17.9%
CC(C)NC(=O)Nc1ccc2c(c1)C(=O)N([C@@H](C)CO)C[C@H](C)[C@@H](CN(C)S(C)(=O)=O)O2 -11%
CCCN(C)C[C@H]1Oc2cc(C#CC3CCCC3)ccc2S(=O)(=O)N([C@H](C)CO)C[C@@H]1C -63.3%
O=C1c2ccccc2-c2ncnc3c(N4CCOCC4)cc(N4CCOCC4)c1c23 3.29%
Cn1cnc(S(=O)(=O)N2CCCCN3[C@H](CO)[C@@H](c4ccc(-c5ccc(F)cc5)cc4)[C@@H]3C2)c1 -27.5%
CCCC1=Nc2cc(C(=O)NCCN3CCCC3)ccc2Sc2ccccc21 34%
Cc1cc(N2CCOCC2)nc2ccc(NC(=S)N3CCN(Cc4ccccc4)CC3)cc12 -21.2%
C[C@H](CO)N1C[C@H](C)[C@@H](CN(C)Cc2ccc(-c3ccccc3)cc2)Oc2ccc(NC(=O)CCC(F)(F)F)cc2CC1=O 23.2%
C[C@H]1CN([C@@H](C)CO)C(=O)c2cc(NC(=O)CCC(F)(F)F)ccc2O[C@H]1CN(C)Cc1ccc(C(=O)O)cc1 -6.5%
COc1cccc(CNc2nc(NCc3ccccc3OC)nc3ccsc23)c1 -11.5%
COc1ccc(CN(C)C[C@@H]2OCCCC[C@@H](C)Oc3ccc(NS(=O)(=O)c4ccc(C)cc4)cc3C(=O)N([C@@H](C)CO)C[C@H]2C)cc1 21%
Cc1noc(C)c1S(=O)(=O)Nc1cccc2c1O[C@@H](CN(C)S(=O)(=O)c1cn(C)cn1)[C@@H](C)CN([C@H](C)CO)C2=O -26.9%
COc1ccc(-n2nnnc2SCC(=O)c2ccc(OC)c(OC)c2)cc1 -22.4%
OC[C@H]1[C@H](c2ccc(-c3cccnc3)cc2)[C@H]2CN(Cc3ccccn3)CCCCN21 -13.2%
Cc1cc(C)n(-c2nnc(N3CCN(c4ccccc4)CC3)nn2)n1 -6.3%
CN(C)CC(=O)Nc1ccc2c(c1)[C@H]1C[C@H](CC(=O)NCc3ccccc3)O[C@@H](CO)[C@H]1O2 -10.3%
CC(Nc1nc(N2CCN(CCO)CC2)nc2ccccc12)c1ccccc1 (configuration not stated) -10.7%
Cn1cnc(S(=O)(=O)N[C@H]2C=C[C@H](CC(=O)NCC3CCCCC3)O[C@@H]2CO)c1 2.08%
C[C@H](CO)N1C[C@H](C)[C@H](CN(C)S(=O)(=O)c2cn(C)cn2)Oc2c(NC(=O)c3ccc(-c4nccs4)cc3)cccc2C1=O 7.43%
CC(=O)c1cccc(-c2cnc3c(NC=O)cc(-c4ccccc4Oc4ccccc4)cn23)c1 -29.2%
CN(C)C(=O)c1cccc(-c2ccccc2[C@@H]2[C@@H](CO)N(C(=O)C3CCCCC3)[C@H]2C#N)c1 6.38%
C[C@H](CO)N1C[C@H](C)[C@@H](CN(C)Cc2ccc(Cl)c(Cl)c2)Oc2ccc(NC(=O)Cn3cnnn3)cc2CC1=O 5.4%

inhibition, 73.9% (active) and 22.4% (inactive):
N#Cc1cccc(-c2ccc(C3[C@H]4CNC[C@@H]3N4S(=O)(=O)c3ccc(-c4ccccc4)cc3)cc2)c1 (some centres not stated)

inhibition, active:
Cc1cc(C)c2nc3nc(C)cc(C)c3c(N)c2c1 91%
CN1CCN(CCCNC(=O)c2ccc(/C=C3\Oc4ccccc4N(Cc4ccc(Cl)cc4)C3=O)cc2)CC1 94.8%
C[C@H](CO)N1C[C@H](C)[C@@H](CN(C)Cc2ccc(-c3ccccc3)cc2)Oc2ccc(NC(=O)CCCN(C)C)cc2CC1=O 94%
N#Cc1ccc(-c2ccc([C@@H]3[C@H]4CNC[C@@H]3N4Cc3cc(F)ccc3F)cc2)cc1 69%
CC(=O)Nc1cc(-c2ccc(N3CCN(C)CC3)cc2)cn2c(-c3cccc(C(=O)N(C)C)c3)cnc12 79.7%
c1ccc2cc3c(NCCN4CCOCC4)ccnc3cc2c1 79%
Cc1cccc(-c2nc3ccc(C(=O)NCCN4CCN(C)CC4)cc3nc2-c2cccc(C)c2)c1 68%
CN(C)CCNC(=O)c1cccc(-c2cnc3c(NC=O)cc(-c4cccc(C(F)(F)F)c4)cn23)c1 67%
CN1CCN(c2nc(Nc3ccc(O)cc3)nc3ccccc23)CC1 72.4%
COC1=C(N2CCOCC2)C(=O)c2ccccc2C1=O 96.8%
C[C@@H]1CN([C@@H](C)CO)C(=O)c2cc(NS(=O)(=O)c3cn(C)cn3)ccc2O[C@@H](C)CCCCO[C@H]1CN(C)S(=O)(=O)c1cccs1 99.3%
COc1ccc(NC(=O)C2C3CCC(O3)C2C(=O)O)cc1OC (configuration not stated) 71.2%
C[C@@H]1CN([C@H](C)CO)C(=O)c2cc(NS(=O)(=O)c3ccc(Cl)cc3)ccc2O[C@@H](C)CCCCO[C@H]1CN(C)Cc1ccccc1 64.2%
C=Cn1cc[n+](CC(=O)c2ccc(OC)c(OC)c2)c1 98%
